# Results published in PubChem BioAssay AID2685 (National Center for Advancing Translational Sciences (NCATS), 2010).
# The whole screen tested about 320,000 compounds, of which about 2,100 (0.66%) were called active. Not shown: some 53% with an inconclusive outcome. The sample holds actives, similar compounds and a random draw of the others, so the mix is not that of the screen. The call rests on the fitted dose curve; in most records, active means well fitted inhibition curve with a large enough effect in the signal ratio, with a control signal flat (not every such curve was filed as active); inconclusive means small, poorly fitted or top-dose-only effect, or effect the other way, or a change in a side signal; inactive means flat fitted curve, though single readings scatter; the % refers to the signal ratio.
# Test: qHTS Assay for Lipid Storage Modulators in Drosophila S3 Cells;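 on cell number change: cells counted by Cell Tracker Red CMTPX staining in the red channel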; on lipid storage change, negative = inhibition: on the % scale 0 is the no-effect control and ±100 the full control effect
# Conditions: BODIPY lipid droplet fluorescence, 18-24 h, cells fed with added oleic acid; cell number change: measured here: cell count max response; series mostly up to 46.1 µM; lipid storage change, negative = inhibition: at the top concentration
# Method in brief: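 Laser-scanning cytometry quantifies lipid droplet accumulation (500–530 nm total intensity; droplet/cell object ratio) in oleic acid-fed (400 uM added) Drosophila S3 cells treated with a concentration series. 20 uM Triacsin C defined 100% inhibition.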
# Potency means the concentration at half of the fitted maximal effect.
SMILES,"lipid storage change, negative = inhibition",cell number change [%],Potency,outcome
CCOC(=O)C(N)CSC1CC(=O)N(c2ccc(OC)cc2)C1=O (stereo not given),–,-13.3,3.26 µM (active),–
Cc1cccc(NC(=O)c2sc(Cl)nc2C)c1C,17.3% (inactive),27.7,–,–
O=C(O)CCC(=O)OCC1CCCO1 (stereo not given),–,-20.4,23.1 µM (active),–
CN1/C(=C\C(=O)Nc2ccc(F)cc2)C(C)(C)c2ccccc21,-15.1% (inactive),-24.5,–,–
CCOC(=O)c1sc(NC(=O)c2ccccc2C(=O)O)c(C(=O)OCC)c1C,9% (inactive),-2.04,–,–
COc1ccccc1OCC(=O)Nc1ccc(Cl)cc1,-1.36% (inactive),-13.6,–,–
O=c1c(Cc2c(F)cccc2Cl)c(O)ccn1C1CC1,–,4.74,–,inactive
CC(C)CC(NC(=O)COc1ccccc1)C(=O)O (stereo not given),–,23.7,–,inactive
O=C(Nc1cc(S(=O)(=O)N2CCOCC2)ccc1O)c1ccco1,-7.19% (inactive),-13.8,–,–
CCOC(=O)CC(=O)CSc1nc2c(sc(=S)n2-c2ccccc2)c(=O)[nH]1,–,3.4,–,inactive
O=C(c1cccnc1)N1CCN(S(=O)(=O)c2ccc(Cl)cc2)CC1,-0.561% (inactive),-4.89,–,–
Cc1cc(C(=O)N(C)Cc2c(F)cccc2Cl)c2ccccc2n1,–,-7.26,5.17 µM (active),–
CCCCN1C(=O)/C(=C2\SC(N3CCOCC3)=NC2=O)c2ccccc21,–,-1.69,8.2 µM (active),–
CCN(C(=O)CSc1nnc(-c2ccccc2)n1C)C1CCS(=O)(=O)C1 (stereo not given),10.8% (inactive),–,–,–
CC1=C(C(=O)N(C)C)C(c2ccc(N3CCOCC3)cc2)NC(=O)N1 (stereo not given),–,–,–,inactive
CC(C)N(C)Cc1nnnn1CC(=O)NCc1cc(F)cc(C(F)(F)F)c1,-4.82% (inactive),-9.03,–,–
COC(=O)c1ccccc1NC(=O)CSc1nc(O)cc(=O)n1C1CCCC1,19.2% (inactive),6.94,–,–
CCOC(=O)c1c2ccccc2[n+]([O-])n1CCO,–,-10.4,18.4 µM (active),–
CC1CN(C(=O)CN2C(=O)c3ccccc3C2=O)CC(C)O1 (stereo not given),–,-24.9,23.1 µM (active),–
COC(=O)c1ccc(S(=O)(=O)N2CCCN(Cc3cccc(Br)c3F)CC2)n1C,25.4% (inactive),–,–,–
COCCN(CC1CCCN(C2Cc3ccccc3C2)C1)C(=O)CCC(F)(F)F (stereo not given),-0.431% (inactive),20.2,–,–
CCOc1ccc(-c2ccc(NS(=O)(=O)c3cc([N+](=O)[O-])c(C)c([N+](=O)[O-])c3)cc2)nn1,–,-5.38,23.1 µM (active),–
CCc1ccccc1NC(=O)CSc1nnc(Cn2cnc3ccccc32)o1,-1.44% (inactive),-13.9,–,–
O=C(Cc1ccccc1)NNC1CC(=O)N(c2ccccc2)C1=O (stereo not given),10.5% (inactive),0.451,–,–

SMILES,"lipid storage change, negative = inhibition",cell number change [%],Potency,outcome
CC(=O)c1cn(CC(=O)NCC2CCCO2)c2ccccc12 (stereo not given),–,3.78,–,inactive
CC(=O)Nc1ccc(Nc2nc(C)cc(C)n2)cc1,-1.44% (inactive),7.77,–,–
CC(Oc1ccc(-c2nnco2)cc1)C(=O)N1CCOCC1 (stereo not given),2.05% (inactive),6.36,–,–
CCCNC(=O)c1ccc(N2CCC3(CC2)CC(c2cccc(Br)c2)=NO3)c(NC(=O)c2cccc(C)c2)c1,-10.4% (inactive),-6.01,–,–
CCOC(=O)[C@@H]1[C@H]2COc3ccccc3[C@H]2N2C(=O)N(c3ccc(Cl)cc3)C(=O)[C@]12C,–,10.8,–,inactive
CC1CCN(CC(=O)Nc2nc(-c3ccccc3)cs2)CC1,-4.89% (inactive),10.6,–,–
COc1ccc(C(=O)N2CCc3ccc(NC(=O)c4ccccn4)cc3C2)cc1F,–,5.43,7.31 µM (active),–
COCCNc1nc(CSc2ccccc2)nc2sc(C)c(C)c12,11.7% (inactive),2.1,–,–
COCc1cc(C)nc(SCC(=O)Nc2ccc(N3CCOCC3)cc2)c1C#N,3.29% (inactive),5.82,–,–
O=C(CSc1nc2ccc(S(=O)(=O)N3CCOCC3)cc2[nH]1)N1CCOCC1,–,8.23,18.4 µM (active),–
CC1CCc2nn(CC(=O)NCc3ccco3)cc2C1 (stereo not given),8.35% (inactive),-0.142,–,–
O=C(Nc1ccccc1)c1cc(S(=O)(=O)N2CCOCC2)cs1,–,–,–,inactive
Cc1ccc(NC(=O)CN2CCN(Cc3ccccc3)CC2)cc1,–,–,–,inactive
COC(=O)CNC(=O)C12CC3(C)CC(C)(CC(C)(C3)C1)C2,-1.63% (inactive),-2.27,–,–
CCCN1CCN(C(=O)c2nn(-c3ccc(OC)cc3)c(=O)c3c2c2ccccc2n3C)CC1,-0.752% (inactive),-5.33,–,–
COc1ccc2[nH]cc(CCNS(=O)(=O)c3ccc(C)cc3)c2c1,-1.15% (inactive),2.67,–,–
Cc1cccc(NC(=O)c2c(C)nc3ccccn23)c1,6.1% (inactive),6.85,–,–
COCCN(C(=O)CNC(=O)c1cccs1)C(C(=O)NC1CCCCC1)c1ccco1 (stereo not given),–,-12.2,–,inactive
COCCn1c(SCC(=O)Nc2cc(C)on2)nc2c(c1=O)SC(C)C2 (stereo not given),15.1% (inactive),9.04,–,–
CCOC(=O)C1(Cc2ccccc2)CCN(Cc2cn[nH]c2-c2ccccc2)CC1,14% (inactive),4.32,–,–
Cc1cc(NC(=O)c2ccc(C)c([N+](=O)[O-])c2)no1,-0.109% (inactive),0.478,–,–
CC(=O)c1ccc(S(=O)(=O)N2CCN(C(=O)c3ccccc3Cc3ccccc3)CC2)cc1,–,–,–,inactive
Cc1cc(C)cc(C(=O)N2CCN=C2SCc2ccc([N+](=O)[O-])cc2)c1,–,28.4,16.4 µM (active),–
Cn1cccc1/C=N/NC(=O)CSc1nc2ccccc2[nH]1,–,5.5,–,inactive
